PubChem BioAssay AID1159580 (chemical genetic matrix, 2015)
Values joined by “and” are separate entries in the source; they are usually repeats but may differ in a detail not shown here. Equal entries are not always repeated. About 2,000 (36%) of roughly 5,500 compounds were called active. Inconclusive results (about 18%) are left out. Rule as the data show it: active = normalized growth mostly below about 0.91 (no sharp cut-off); inconclusive = no clear call, values can overlap the other calls; inactive = mostly above about 0.92. The list shows a part of the results.

Assay: chemical genetic growth profiling, strain panel (AID 1159580);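 also: tested at 20 µM; growth read once vehicle control cultures reached saturation at 30 °C; 1 = growth at the plate median or of vehicle wells; lower values mean less growth of the strain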
Conditions: S. cerevisiae deletion strains, growth OD

Measured: normalized growth

CC(C)Nc1nc(Cl)nc(NC(C)C)n1
inactive: locus YAL013W, strain DEP1, hits give low values 1.01 | locus YAL021C, strain ccr4, hits give low values 1 | locus YAL026C, strain drs2, hits give low values 0.996 | locus YAL030W, strain snc1, hits give low values 0.998 | locus YBL061C, strain skt5, hits give low values 0.996 | locus YBR009C, strain hhf1, hits give low values 1 | locus YBR021W, strain FUR4, hits give low values 1.01 | locus YBR023C, strain chs3, hits give low values 0.992 | locus YBR171W, strain sec66, hits give low values 0.995 | locus YBR229C, strain ROT2, hits give low values 0.993 | locus YBR231C, strain swc5, hits give low values 0.996 | locus YBR279W, strain paf1, hits give low values 0.994 | locus YCL011C, strain gbp2, hits give low values 0.992 | locus YCL016C, strain dcc1, hits give low values 1 | locus YCL029C, strain bik1, hits give low values 1.01 | locus YCL061C, strain MRC1, hits give low values 0.987 | locus YCL069W, strain vba3, hits give low values 1.01 | locus YCR088W, strain abp1, hits give low values 0.992 | locus YDL005C, strain med2, hits give low values 0.998 | locus YDL035C, strain GPR1, hits give low values 1.01 | locus YDL040C, strain nat1, hits give low values 0.999 | locus YDL074C, strain BRE1, hits give low values 1.01 | locus YDL101C, strain DUN1, hits give low values 1.01 | locus YDL134C, strain PPH21, hits give low values 1.01 | locus YDL185W, strain tfp1, hits give low values 1.01 | locus YDL192W, strain arf1, hits give low values 1 | locus YDR001C, strain nth1, hits give low values 1 | locus YDR069C, strain doa4, hits give low values 1.01 | locus YDR101C, strain arx1, hits give low values 0.996 | locus YDR137W, strain rgp1, hits give low values 0.953 | locus YDR150W, strain NUM1, hits give low values 1 | locus YDR159W, strain sac3, hits give low values 1.03 | locus YDR162C, strain NBP2, hits give low values 1.01 | locus YDR195W, strain ref2 0.969 | locus YDR297W, strain sur2, hits give low values 1 | locus YDR318W, strain mcm21, hits give low values 1.02 | locus YDR334W, strain swr1, hits give low values 0.995 | locus YDR335W, strain msn5, hits give low values 1 | locus YDR388W, hits give low values 1.01 | locus YDR392W, strain spt3, hits give low values 0.996 | locus YDR502C, strain sam2, hits give low values 1.01 | locus YEL003W, strain gim4, hits give low values 1 | locus YEL037C, strain rad23, hits give low values 1.01 | locus YEL061C, strain CIN8 (second series), hits give low values 1 | locus YEL061C, strain CIN8, hits give low values 1.01 | locus YER015W, strain faa2, hits give low values 1 | locus YER016W, strain bim1, hits give low values 1 | locus YER110C, hits give low values 1.01 | locus YER111C, strain swi4, hits give low values 0.994 | locus YER155C, strain BEM2 (second series), hits give low values 0.992 | locus YER155C, strain BEM2, hits give low values 1.01 | locus YER167W, strain BCK2, hits give low values 1.01 | locus YFR010W, strain ubp6, hits give low values 1.01 | locus YGL078C, strain dbp3, hits give low values 1.02 | locus YGL086W, strain mad1, hits give low values 1.01 | locus YGL167C, strain pmr1, hits give low values 0.998 | locus YGL173C, strain kem1, hits give low values 0.996 | locus YGL227W, strain vid30, hits give low values 0.988 | locus YGL240W, strain doc1, hits give low values 0.99 | locus YGL248W, strain PDE1, hits give low values 1.01 | locus YGL253W, strain hxk2, hits give low values 0.999 | locus YGR078C, strain PAC10, hits give low values 0.997 | locus YGR135W, strain pre9, hits give low values 0.997 | locus YGR229C, strain SMI1, hits give low values 1 | locus YGR252W, strain gcn5, hits give low values 0.983 | locus YHR013C, strain ard1, hits give low values 1 | locus YHR027C, strain rpn1, hits give low values 0.994 | locus YHR030C, strain SLT2, hits give low values 0.979 | locus YHR079C, strain IRE1 (second series), hits give low values 1.02 | locus YHR079C, strain IRE1, hits give low values 0.978 | locus YHR094C, strain hxt1, hits give low values 1.01 | locus YHR129C, strain ARP1, hits give low values 1.01 | locus YHR142W, strain chs7, hits give low values 0.995 | locus YHR200W, strain rpn10, hits give low values 1.01 | locus YIL066C, strain RNR3, hits give low values 1.02 | locus YIL073C, strain SPO22, hits give low values 1.07 | locus YIL125W, strain kgd1, hits give low values 1 | locus YIR030C, strain dcg1, hits give low values 1.02 | locus YJL092W, strain hpr5, hits give low values 0.995 | locus YJL095W, strain BCK1 (second series), hits give low values 1 | locus YJL095W, strain BCK1, hits give low values 0.987 and 0.984 | locus YJL115W, strain asf1, hits give low values 0.986 | locus YJL129C, strain trk1, hits give low values 0.997 | locus YJL134W, strain LCB3, hits give low values 0.993 | locus YJL154C, strain vps35, hits give low values 1 | locus YJL164C, strain tpk1, hits give low values 1.01 | locus YJL166W, strain qcr8, hits give low values 1 | locus YJL168C, strain set2, hits give low values 1.01 | locus YJL187C, strain SWE1 (second series), hits give low values 1.01 | locus YJL187C, strain SWE1, hits give low values 1.01 | locus YJR043C, strain POL32, hits give low values 1.01 | locus YJR066W, strain TOR1, hits give low values 0.928
